The values that follow come from PubChem BioAssay (NCI).

The panel holds about 83,000 compounds, 20% with a hit somewhere; the sample as a whole holds those more often.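 Plates (96-well) were seeded with cells, treated with compound at one concentration, and incubated for 48 hours before percent growth was determined.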 Unmarked numbers belong to inactive results. The source made the active and inactive calls. How the source made its calls: active means growth percent below 10; inactive means the rest.

Holding throughout (experiment): NCI-60 one-dose screen, 48 h (100 = growth as untreated, 0 = no growth, -100 = all killed)
Holding throughout (settings): 10 µM unless noted

Assay [1] concerns NCI-H23 lung.
Assay [2] deals with NCI-H226 lung.
The subject of assay [3] is NCI-H322M lung.
Assay [4] concerns HOP-62 NSCLC.
Assay [5] has as its system NCI-H460 lung.
Assay [6] concerns HOP-92 NSCLC.
The subject of assay [7] is NCI-H522 lung.
Assay [8] concerns A549/ATCC NSCLC.
Assay [9] relates to 786-0 renal.
The subject of assay [10] is COLO 205 colon.
Assay [11] has as its system DU-145 prostate.
Assay [12] has as its system K-562 leukemia.
The test system of assay [13] is MALME-3M melanoma.
Assay [14] concerns MDA-MB-231 breast.
Assay [15] concerns RXF 393 renal.
Assay [16] concerns SF-268 CNS.
For assay [17], the system named is SF-295 CNS.
In assay [18] the test system is SF-539 CNS.
The subject of assay [19] is UACC-257 melanoma.
Assay [20] concerns M14 melanoma.

Regarding `COc1ccc(N2CCN(c3ccc(NC4=C(Cl)C(=O)c5ncccc5C4=O)cc3)CC2)cc1`, the growth in [1] was 26.2%; in [2], 52.8%; in assay [3], 46.9%; in assay [4], 56.2%; in [5] it was 17.6%; in assay [6] it was 85.8%. In addition, the growth in assay [7] was 43.8%; in assay [8] it was 36.1%; in assay [9], 80.1%; in assay [10], 43%; in [11], 35.3%; in [12] it was 4.16% (active). The growth is 31% in assay [13]; 56.7% in [14]; 62.6% in [15]; 40% in [16]; 81.2% in assay [17]; 39.4% in assay [18]. For the same compound, the growth in assay [19] is 35.6%; in assay [20], 53.6%.
As for `O=C(Nc1cccc(C(=O)N2CCc3ccc(Cl)cc32)c1)c1ccco1`, the growth is 62.4% in [1]; 60.2% in assay [2]; 65.2% in [3]; 42.4% in [4]; 15.8% in [5]; 74.1% in assay [6]. The growth in assay [7] is 17.8%; in assay [8] it was 38.3%; in assay [9], 40.5%; in assay [10], 27.5%; in [11], 67.8%; in [12], 13.9%. Besides, the growth in [13] was 40.9%; in assay [14], 44.9%; in [15], 39.9%; in [16], 55.9%; in assay [17] it was 30.8%; in [18] it was 26.8%. In addition, the growth in assay [19] is 52.2%; in assay [20] it was 18.2%.
As for `Cn1ccnc1C(=O)/C=C/c1ccc(CC(=O)NC2CCCCC2)cc1`, the growth in assay [1] was 61.9%; in [2], 92.8%; in assay [3] it was 61%; in assay [4], 56%; in [5] it was 26%; in assay [6], 75%. For the same compound, the growth is 52.1% in assay [7]; 64.1% in [8]; 71.3% in assay [9]; 67.9% in [10]; 6.25% (active) in assay [11]; 18% in [12]. For the same compound, the growth in assay [13] is 92%; in [14] it was 65.1%; in assay [15] it was 73.2%; in assay [16], 40.9%; in assay [17], 77.8%; in assay [18], 63.7%. For the same compound, the growth in [19] was 84.8%; in assay [20], 89.8%.
As to `Cc1ccccc1NS(=O)(=O)c1cccc(C(=O)Nc2ccc(Br)cc2)c1`, the growth is 18.5% [25 µM] in [1]; 29.1% [25 µM] in [2]; 64.2% [25 µM] in assay [3]; 80.7% [25 µM] in assay [4]; 35.8% [25 µM] in assay [5]; 21.1% [25 µM] in assay [6]. Further, the growth was 39.6% [25 µM] in [7]; 38.1% [25 µM] in assay [8]; 53.6% [25 µM] in assay [9]; 52.4% [25 µM] in assay [10]; 57.8% [25 µM] in [11]; 23.1% [25 µM] in assay [12]. Moreover, the growth in assay [13] is 18% [25 µM]; in assay [14], 56% [25 µM]; in assay [15], 60.7% [25 µM]; in [16], 36.5% [25 µM]; in assay [17], 19.7% [25 µM]; in assay [18] it was 57.3% [25 µM]. Moreover, the growth in assay [19] is 27.4% [25 µM]; in assay [20], 35.5% [25 µM].
With `CN(C)CCn1c2ccc(Br)cc2c2nc3ccccc3nc21`, the growth in assay [1] was 36.1%; in [2], 41.9%; in [3] it was 35.2%; in [4], 25.1%; in [5], 12.6%; in assay [6], 49.6%. Also, the growth is 29.8% in assay [7]; 17.4% in [8]; 33.7% in assay [9]; 9.69% (active) in assay [10]; 27% in assay [11]; 12.1% in [12]. Also, the growth in assay [13] was 51.3%; in [14] it was 30.3%; in assay [15], 39.4%; in assay [16], 43.1%; in assay [17], 26.8%; in assay [18], 27.3%. Further, the growth is 46% in [19] and 30% in [20].
Regarding `COc1cc2c(=O)n(CCN)c3c4cc5c(cc4ccc3c2cc1OC)OCO5`, the growth was 14.2% in [1]; -66% (active) in assay [2]; -72.1% (active) in [3]; -51.2% (active) in assay [4]; -76.5% (active) in [5]; 49.6% in [6]. The growth in [7] is -7.78% (active); in assay [8], -76.5% (active); in assay [9] it was -79.3% (active); in assay [10], -0.566% (active); in assay [11], -83.2% (active); in assay [12], -55% (active). The growth in assay [13] is -72.3% (active); in [14] it was -81.7% (active); in assay [15] it was -76.8% (active); in assay [16], -59.6% (active); in [17] it was 25%; in assay [18], -75.9% (active). Further, the growth in [19] was 33.8%; in assay [20], -50.8% (active).
For `COc1cc2c(=O)n(CCN(C)C)c3c4cc5c(cc4ccc3c2cc1OC)OCO5`, the growth was -20.7% (active) in assay [1]; -97.6% (active) in assay [2]; -15.7% (active) in assay [3]; -5.77% (active) in [4]; -31.6% (active) in assay [5]; -9.74% (active) in assay [6]. Besides, the growth in [7] is -37.9% (active); in assay [8], -84.9% (active); in [9], -58.7% (active); in assay [10], -56.3% (active); in assay [11] it was 3.59% (active); in assay [12], 12.1%. Further, the growth in assay [13] is -63.6% (active); in [14] it was -21.6% (active); in assay [15], -84.6% (active); in [16] it was 0.0226% (active); in assay [17], 3.79% (active); in assay [18] it was -39.9% (active). The growth is -33.4% (active) in assay [19] and -56.7% (active) in assay [20].
Consider `CC1(C)CC[C@]2(C(=O)O)CC[C@]3(C)C(=CC[C@@H]4[C@@]5(C)Cc6c([nH]c7ccccc67)C(C)(C)[C@@H]5CC[C@]43C)[C@@H]2C1`, for which the growth in assay [1] was 32.8%; in [2] it was 48.9%; in assay [3], 27.3%; in assay [4], 28.2%; in assay [5], 16.7%; in assay [6], 60.3%. Also, the growth in assay [7] was 31.5%; in assay [8], 17.8%; in [9], 37.7%; in [10] it was -15.5% (active); in assay [11], 49.5%; in assay [12], 28.8%. Besides, the growth in assay [13] is 115%; in [14] it was 65.5%; in assay [15], 67.2%; in assay [16], 54%; in [17], 36.7%; in assay [18], 36.2%. Moreover, the growth in assay [19] was 88.5%; in [20] it was 76.4%.
